Compound activity: PubChem, National Center for Advancing Translational Sciences (NCATS)
This is a sample that favours compounds with a hit; in the whole collection about 2.5% have one here.
Cruzain inh noDet: blocks cruzain activity in detergent-free assay | actives 2.3% (n = 200,000) | P25779 | AID 1476 | Potency, µM, hits mostly inhibitors | purified cruzain, Z-FR-AMC fluorescence, no detergent; note: nearly all actives have a fitted effect of over 40% in size
Target sequence (P25779 123-467 limits assumed): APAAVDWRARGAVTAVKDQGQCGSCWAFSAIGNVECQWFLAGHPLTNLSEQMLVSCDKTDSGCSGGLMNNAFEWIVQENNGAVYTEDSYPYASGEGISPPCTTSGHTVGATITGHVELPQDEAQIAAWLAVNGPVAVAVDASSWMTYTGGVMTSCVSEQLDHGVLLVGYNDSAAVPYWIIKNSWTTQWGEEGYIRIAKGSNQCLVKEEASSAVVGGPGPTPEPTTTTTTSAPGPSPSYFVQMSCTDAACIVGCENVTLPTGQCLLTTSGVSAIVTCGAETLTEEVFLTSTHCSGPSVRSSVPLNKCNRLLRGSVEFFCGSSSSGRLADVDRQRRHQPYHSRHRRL
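Detergent-free condition (0.00005% Triton X-100) in acetate buffer pH 5.5 with DTT. 1.5 nM enzyme and compound were pre-mixed 15 min, then 2 uM Z-FR-AMC substrate added; reaction progress from fluorescence change between first and third reads (60 s).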
Cruzain inh Det: cruzain (T. cruzi) inhibition with detergent | P25779 | purified cruzain, Z-FR-AMC fluorescence, 0.01% Triton | Potency, µM, usual class: inhibitors | actives 0.43% (n = 200,000) | AID 1478; note: nearly all actives have a fitted effect of over 40% in size
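Sodium acetate buffer (100 mM, pH 5.5) containing 5 mM DTT and 0.01% Triton X-100 hosted 1.5 nM cruzain and test compound for 15 min at room temperature. Cleavage of 2 uM Z-FR-AMC was then tracked by fluorescence.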
Large screens that a line does not name were inactive. Calls come from the whole dose curve; as a rule, active = well fitted curve in the direction sought with a large enough effect; inconclusive = small, poorly fitted or top-dose-only effect, or another doubt; inactive = no such curve, though single readings can be large; an effect the other way counts as inactive or inconclusive.

N#CC1=C(N)OC2=C(CCc3ccccc32)C1c1ccccc1 (centres undefined)	none
CC(=O)NC1=C(OS(=O)(=O)c2ccc(C)cc2)CN(C)C1=O	none
COc1ccc(-c2ccc(CNCCCSc3nnnn3C)o2)cc1Cl	none
C[C@]12CC[C@@H]3[C@H](CCC4=CC(=O)CC[C@]43C)[C@]1(O)CC[C@@]2(O)C(=O)CO	none
O=C(Nc1ccc(Br)cc1)c1ccc(N2C(=O)C3CC=C(Cl)CC3C2=O)cc1 (centres undefined)	Cruzain inh noDet 20µM
COc1ccccc1NC(=O)CSc1ncc2c(n1)-c1ccccc1N(Cc1ccccc1C)S2(=O)=O	Cruzain inh noDet 7.94µM
CC1=C(C(=O)Nc2cccnc2)C(c2cccc(F)c2)n2nc(SCc3ccccc3)nc2N1 (centres undefined)	none
CCCC(C)C(=O)Nc1nc(C)c(-c2csc(Nc3cc(OC)ccc3OC)n2)s1 (centres undefined)	Cruzain inh noDet inconclusive
C=Cc1ccc(Cn2c(C(=O)O)c(CNCc3ccccc3)c3ccc(C)cc32)cc1	none
COc1ccc(-n2c(/C=C/c3cc(OC)c(OC)cc3OC)nc3cc4ccccc4cc3c2=O)cc1Cl	none
Cc1ccc(CN2C(=O)C3(c4ccccc42)N(c2ccc(C)c(Cl)c2)C(=O)CS3(=O)=O)cc1 (centres undefined)	Cruzain inh noDet 1.26µM
Cc1cccc(C)c1NC(=O)CSc1ncc2c(n1)-c1ccc(Cl)cc1N(Cc1ccccc1)S2(=O)=O	none
COCCN1C(=O)c2[nH]nc(-c3ccccc3O)c2C1c1ccc(OCc2ccccc2)c(OC)c1 (centres undefined)	none
CC(OC(=O)c1ccccc1Br)C(=O)Nc1nc(-c2cccc([N+](=O)[O-])c2)cs1 (centres undefined)	Cruzain inh noDet inconclusive
COc1cccc(-n2c(SCC(=O)Nc3cccc(C)c3)nc3c([nH]c4ccccc43)c2=O)c1	Cruzain inh noDet 32µM
CCOC(=O)c1c(/N=C/c2c(O)n(-c3ccccc3F)c(=S)[nH]c2=O)sc2c1CCCC2	Cruzain inh noDet 16µM
O=C1CC(c2ccc(F)cc2)Cc2nc(N3CCc4ccccc43)ncc21 (centres undefined)	Cruzain inh noDet inconclusive
COc1cc([N+](=O)[O-])ccc1NC(=O)N1CCC2(CC1)Nc1cc(F)ccc1-n1cccc12	Cruzain inh noDet 25µM
Cc1ccc(CSC2=Nc3ccccc3C3=NC(CCC(=O)N4CCN(c5ccccc5)CC4)C(=O)N23)cc1 (centres undefined)	none
O=C(OCC(=O)N1CCc2ccccc2C1)c1ccc(N2CCOCC2)c([N+](=O)[O-])c1	none
O=S(=O)(c1cccc(-c2nnc(SCc3ccc(Cl)cc3)o2)c1)N1CCCCC1	none
Cc1cccc(N2CCN(C3(c4ccccc4)C(=O)c4ccccc4C3=O)CC2C)c1 (centres undefined)	none
O=C(O)/C=C\c1c2ccc(=O)c(O)c-2oc2c(O)c(O)ccc12	none
O=C(NCCc1ccc(Cl)cc1)c1ccc2c(c1)N(Cc1cccc(Cl)c1)C(=O)c1ccccc1S2(=O)=O	Cruzain inh noDet 10µM
COC(=O)Cn1c(=NC(=O)c2ccc(S(=O)(=O)N3CCc4ccccc4C3)cc2)sc2cc(OC)ccc21	Cruzain inh noDet 6.3µM
Cc1ccc(N2CCN(C(=O)c3cccn4c(=O)c5ccc(Cl)cc5nc34)CC2C)cc1 (centres undefined)	none
CC(=O)c1ccc(NC(=O)CSc2nc(=O)n(Cc3ccccn3)c3c2CCC3)cc1	none
CCOc1cc2sc(N3CCC(C(=O)Nc4ccc(CC)cc4)CC3)nc2cc1Br	none
CCn1c2ccccc2c2cc(/C=N/NC(=O)c3ccccc3C)ccc21	Cruzain inh noDet 32µM
Cc1cccc(C(=O)N(Cc2ccco2)Cc2ccccc2F)c1	none
CSCCC(NC(=O)c1ccc(Cl)cc1)C(=O)OCC(=O)Nc1cc(Cl)ccc1C#N (centres undefined)	Cruzain inh Det 25µM
COc1ccc(CNCCSc2nnnn2-c2ccccc2)c(OC)c1	none
CCN(CC)c1cc(C)c2cc(NC(=O)/C=C/c3ccccc3OC(C)C)ccc2n1	Cruzain inh noDet inconclusive
Cc1ccccc1OCC(=O)N/N=C/c1cccc(Oc2ccc([N+](=O)[O-])cc2[N+](=O)[O-])c1	Cruzain inh noDet inconclusive
Cc1ccc(-c2csc(NC(=O)CSc3nnc4c(n3)[nH]c3ccccc34)n2)cc1	Cruzain inh noDet 16µM
Cc1ccccc1-c1cc(C(=O)Nc2sc(C)c(C)c2C(N)=O)c2ccccc2n1	Cruzain inh noDet 20µM
CC1=CC(C)(C)n2c(O)c(N=NC(N)=S)c3cccc1c32	none
Cc1cc(C)c(-c2cc(NC(=O)CSc3nncn3C)n(-c3ccccc3)n2)cc1C	Cruzain inh noDet inconclusive
CC(C)Oc1ccc(C(=O)N2CCN(c3nc4c(F)cc(F)cc4s3)CC2)cc1	none
CC(=O)NCCC(=O)Nc1sc2c(c1-c1nc3ccccc3[nH]1)CCCC2	none
COc1ccc(CNC(=O)c2ccc(NC(=O)N3CCSc4ccccc43)cc2)cc1	none
COC(=O)c1sc(-c2ccccc2)cc1NC(=O)Nc1ccc(Cl)cc1	Cruzain inh noDet inconclusive
Cc1ccc(CN2CCSc3ccc(C(=O)NCCc4ccccc4)cc32)cc1	none
Cc1oc(-c2ccc(C(=O)NCc3ccc(Cl)cc3)cc2)nc1CS(=O)(=O)c1ccccc1	Cruzain inh noDet 25µM
O=C(N/N=C/c1ccccc1Cl)c1[nH]c2ccc(Br)cc2c1-c1ccccc1	Cruzain inh noDet 12.6µM
O=C(COC(=O)CNC(=O)c1ccccc1Cl)Nc1ncc(C(F)(F)F)cc1Cl	Cruzain inh noDet 1.3µM, Cruzain inh Det 1.6µM
Cc1ccc2cc(/C=C3\N=C(c4ccccc4)OC3=O)c(N3CCOCC3)nc2c1	Cruzain inh noDet inconclusive
CC(C)(C)NC(=O)NC(=O)COC(=O)c1cccc(F)c1	none
CCCC1=NN2C(=N)/C(=C\c3cc(C)n(-c4cccc(C)c4)c3C)C(=O)N=C2S1	Cruzain inh noDet inconclusive
Cc1cc(C(=O)COC(=O)c2cc(Cl)ccc2N)c(C)n1Cc1ccco1	Cruzain inh noDet 25µM
Cc1c(C(=O)NCc2ccc(OC(C)C)cc2)sc2ncnc(N(C)C3CCCCC3)c12	none
COc1ccc(N/N=C(/C)c2cnnc(-c3ccccc3)n2)cc1	Cruzain inh noDet 16µM
CC(=O)Oc1oc(-c2ccccc2)nc1/C=N/c1ccccn1	Cruzain inh noDet 12.6µM, Cruzain inh Det 14.1µM
COc1cccc(-n2c(=O)c3cc(OC)c(OC)cc3n(CC(=O)Nc3ccccc3)c2=O)c1	none
CC(C)CC(=O)NC(=S)Nc1nc(-c2ccc(Cl)cc2)cs1	Cruzain inh noDet inconclusive
CCC(=O)Nc1ccc(C)cc1-c1nc2ccccc2n(CC(=O)c2ccc(C)cc2)c1=O	none
O=C(CN1C(=O)C2CCCN2c2ncc(Cl)cc21)NCc1ccc2c(c1)OCO2 (centres undefined)	Cruzain inh noDet 25µM
O=C(CCCN1C(=O)/C(=C/c2cccs2)SC1=S)NNC(=O)c1ccccc1O	none
COc1ccc(CCNC(=O)CCCn2nc(C)c3sc4ccccc4c3c2=O)cc1OC	none
CC1CCN(C2=C(NS(=O)(=O)c3ccc(Cl)cc3)C(=O)c3ccccc3C2=O)CC1	none
CC1=C(C(N)=O)C(c2ccc(C(C)C)cc2)n2nc(SCc3ccccc3F)nc2N1 (centres undefined)	none
COc1ccccc1N1CCN(S(=O)(=O)c2ccc(F)c(C(=O)Nc3ccc(Cl)cc3C(F)(F)F)c2)CC1	Cruzain inh noDet inconclusive
CC(=O)c1ccc(NC(=O)CSc2nnc3c(n2)[nH]c2ccccc23)cc1	Cruzain inh noDet inconclusive
N#CCCCS(=O)(=O)c1nnnn1-c1ccc(F)cc1Br	none
Cc1cc(C=C(C#N)C#N)c(C)n1-c1ccccc1	none
O=C1C2C3C=CC(C4CC34)C2C(=O)N1/N=C/c1ccc([N+](=O)[O-])s1 (centres undefined)	none
Cc1[nH]c2ccccc2c1C(=O)CSc1ccccc1	none
Cc1ccc(S(=O)(=O)OCC(=O)O)cc1	none
CCOc1ccc(CCNC(=O)c2[nH]c3cc(OC)ccc3c2Sc2ccccc2)cc1OCC	none
